Potency, max response and outcome data for 39 compounds are collected here from PubChem BioAssay (NCATS).

Several values for one entry are separate records, joined by “and”; a condition that tells them apart may be missing. Equal entries are not always repeated. Results filed as inconclusive are left out. Some structures have more than one record in an assay (separate samples or runs), and their calls can disagree. Unmarked numbers belong to inactive results. Activity calls are given as the source filed them. The call rests on the fitted dose curve; in most records, active means well fitted inhibition curve with a large enough effect; inconclusive means small, poorly fitted or top-dose-only effect; inactive means flat fitted curve, though single readings scatter.

Assay in all cases: Cytotoxic Profiling of Annotated Libraries Using Quantitative High-Throughput Screening (AID 1296008); further: nearly all actives have a fitted effect of over 60% in size
Holding throughout (conditions): Five cell lines viability, CellTiter-Glo ATP luminescence, 48-72 h; max response: active compounds read low
(In general: In ATP-based viability assays light output follows the ATP content of the culture.)

The subject of one assay is CRL-7250. In a few lines:
(§1)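 Cytotoxicity was measured as CellTiter-Glo ATP luminescence, read after 10 min at room temperature. Compound treatment of the cells lasted 48 or 72 hr at 37 degrees Celsius in a qHTS format.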

A further assay has as its system HEK293. In a few lines:
as §1

Another assay concerns HaCat. Put shortly: as §1
For the next assay, the system named is KB-3-1. Put shortly: as §1
On the % scale 0 is the no-effect control and ±100 the full control effect; potency means the concentration at half of the fitted maximal effect.

For `Cc1c(N)nc([C@H](CC(N)=O)NC[C@@H](N)C(N)=O)nc1C(=O)N[C@H](C(=O)N[C@@H](C)[C@H](O)[C@@H](C)C(=O)N[C@@H](C(=O)NCCc1nc(-c2nc(C(=O)NCCC[S+](C)C)cs2)cs1)[C@@H](C)O)C(O[C@H]1O[C@H](CO)[C@H](O)[C@@H](O)[C@@H]1O[C@H]1O[C@H](CO)[C@@H](O)[C@H](OC(N)=O)[C@H]1O)c1cnc[nH]1` (stereo partly specified), the Potency in the assay on CRL-7250 is 10.5 µM (active); with HEK293, 0.526 µM (active).
As for `C[C@]12Cc3cn[nH]c3C[C@@H]1CC[C@@H]1[C@H]2CC[C@@]2(C)[C@H]1CC[C@]2(C)O`, the max response in the assay with CRL-7250 is 3.97%; with HEK293 it was -21.8%; with KB-3-1 it was -0.691%. Moreover, the outcome in the assay with HaCat was inactive.
Turning to `CC1(N2CCC(n3c([C@@H]4CCCNC4)nc4ccccc43)CC2)CCCCCCC1`, the Potency in the assay on CRL-7250 was 14.8 µM (active); with HEK293 it was 4.69 µM (active) and 7.31 µM (active). Moreover, in the assay with HaCat, the max response was -28.8%.
For the compound `c1ccc2c(CN3CCNCC3)cccc2c1`, the max response with CRL-7250 was -5.13%; in the assay on HEK293, -5.02%; in the assay with HaCat, 2.18%. Also, the call in the assay with KB-3-1 was inactive.
As for `CC(=O)N(C)c1cccc(-c2ccnc3c(C(=O)c4cccs4)cnn23)c1`, the max response in the assay on CRL-7250 was -13.2%; with HEK293 it was -28% and -16.5%; with HaCat it was 3.39%; with KB-3-1, -3.54%. In addition, the compound was called inactive in the assay with CRL-7250, in the assay with HaCat and in the assay with KB-3-1.
As to `CC(C)NCC(O)c1ccc([N+](=O)[O-])cc1` (stereo unspecified), the max response is -2.22% in the assay on CRL-7250, -8.6% with HEK293, -38.9% with HaCat and -11.6% in the assay on KB-3-1.
For `COC1=C[C@@H]2[C@@H]3Cc4ccc(OC)c(O)c4[C@]2(CCN3C)CC1=O`, the compound was called inactive in the assay with CRL-7250, in the assay with HaCat and in the assay with KB-3-1. In addition, the max response in the assay with HEK293 was 1.05% and -3.7%; with HaCat, -2.22%; in the assay on KB-3-1 it was 1.47%.
In the case of `CCCCCC[C@H]1C(=O)O[C@H](C)[C@H](NC(=O)c2cccc(NC=O)c2O)C(=O)O[C@@H](C)[C@@H]1OC(=O)CC(C)C`, the Potency is 1.48 µM (active) in the assay on CRL-7250 and 0.469 µM (active) in the assay on HEK293. Moreover, the max response in the assay on HaCat was -16%.
The like results for `CO[C@H]1CCC(O[C@H]2C[C@H]([C@]3(C)CC[C@]4(C[C@H](O)[C@@H](C)[C@@H]([C@@H](C)C=C(C)C(=O)[C@H](C)C[C@H](C)C(=O)O)O4)O3)O[C@]3(O[C@@H]([C@H]4O[C@@](O)(CO)[C@H](C)C[C@H]4C)C[C@H]3C)[C@H]2C)O[C@H]1C` (stereo partly specified) were, in that order, 1.05 µM (active), 0.59 µM (active) and -21.4%.
Turning to `C[C@]12CC[C@@H]3[C@@H](CCC4=CC(=O)CC[C@@H]43)[C@@H]1CC[C@@H]2OC(=O)CCc1ccccc1`, the max response in the assay with CRL-7250 is 1.37%; with HaCat, -22.8%. For the same compound, the result in the assay with HEK293 was inactive.
As to `O=C(N[C@@H](COc1ccc2[nH]c(=O)[nH]c2c1)c1ccccc1)c1cccn(Cc2ccc(F)c(F)c2)c1=O`, the max response was -47.2% in the assay with CRL-7250; -35.2% and -9.78% with HEK293; -18% in the assay on HaCat; -0.47% with KB-3-1.
In the case of `Cc1[nH]nc2ccc(-c3cncc(OC[C@@H](N)Cc4c[nH]c5ccccc45)c3)cc12`, the Potency is 935 nM (active) and 2.06 µM (active) in the assay on CRL-7250; 132 nM (active) and 103 nM (active) in the assay on HEK293; 1.18 µM (active) with HaCat; 146 nM (active) with KB-3-1.
`CC(C)(C)c1cc(C=C(C#N)C#N)cc(Br)c1O`: in the assay on CRL-7250, the call was inactive. In addition, the max response in the assay on HEK293 was -8.76%; with HaCat, 3.48%.
Take `CC1=C(C(=O)O)N2C(=O)[C@@H](N)[C@H]2SC1`: the outcome in the assay on CRL-7250 and with HEK293 was inactive. Also, the max response with HaCat was 3.51%.
For the compound `C=C[C@@H]1CN2CCC1C[C@@H]2[C@@H](O)c1ccnc2ccccc12` (stereo partly specified), the max response is -5.2% in the assay on CRL-7250 and -17.4% in the assay on HaCat. Besides, the Potency with HEK293 is 18.7 µM (active).
`CN[C@@H](C)[C@H](O)c1ccccc1`: the max response in the assay with CRL-7250 was -24.6%; in the assay on HaCat it was 1.69%; in the assay on KB-3-1 it was -0.943%. For the same compound, in the assay on HEK293, the compound was called inactive.
For the compound `Cc1ccccc1-n1c(Cn2ncc3c(N)ncnc32)nc2cccc(C)c2c1=O`, the max response in the assay on CRL-7250 is -1.16%. Moreover, the compound was called inactive with CRL-7250, in the assay with HEK293, in the assay with HaCat and with KB-3-1.
For `CC(=O)Nc1ccc(OC[C@](C)(O)C(=O)Nc2ccc([N+](=O)[O-])c(C(F)(F)F)c2)cc1`, the max response with CRL-7250 is -1.8% and -4.07%; in the assay with HEK293, -11.2%; with HaCat it was -8.66% and -10.1%; with KB-3-1, -13.4% and 7.92%. In addition, in the assay with HEK293, the compound was called inactive.
For the compound `Cc1ccccc1-n1c(Cn2cnc3c(N)ncnc32)nc2cccc(C)c2c1=O`, the Potency was 0.833 µM (active) in the assay with CRL-7250, 1.48 µM (active) in the assay on HEK293, 0.59 µM (active) in the assay with HaCat and 1320 nM (active) in the assay on KB-3-1. Also, the call in the assay with HEK293 was inactive. Besides, the max response in the assay on HaCat was -10.3%; with KB-3-1, 0.515%.
Consider `CCNC(=O)C[C@@H]1N=C(c2ccc(Cl)cc2)c2cc(OC)ccc2-n2c(C)nnc21`, for which the Potency with CRL-7250 was 1.32 µM (active) and 1.3 µM (active); with HEK293, 5.17 µM (active). Besides, the max response in the assay on HaCat was -10.8%.
In the case of `C=CC(=O)NCNC(=O)C=C`, the max response in the assay on CRL-7250 was -10.1%; in the assay with HaCat it was -16.1%; in the assay on KB-3-1, 1.85%. The result with HEK293 was inactive.
As to `CO/C=C(/C(=O)OC)c1ccccc1Oc1cc(Oc2ccccc2C#N)ncn1`, the Potency with CRL-7250 is 19.3 µM (active); in the assay on HEK293, 8.63 µM (active).
With `CCNC(=O)CC1N=C(c2ccc(Cl)cc2)c2cc(OC)ccc2-n2c(C)nnc21` (stereo unspecified), the Potency is 1.64 µM (active) in the assay on CRL-7250 and 6.51 µM (active) in the assay with HEK293. In addition, the max response in the assay with CRL-7250 is -29.2% and -3.83%; in the assay with HEK293, -10.4%; in the assay on HaCat, -4.28% and 0.244% and -23.7%; in the assay on KB-3-1, -3.15%. The outcome in the assay on HEK293 and in the assay with KB-3-1 was inactive.
With `Fc1cc(Br)ccc1CBr`, the max response is -5.31% in the assay on CRL-7250 and -1.72% with HEK293. In the assay with HaCat, the compound was called inactive.
As for `OCCCBr`, the max response in the assay with CRL-7250 is -6.12%; in the assay on HaCat it was -13%; with KB-3-1 it was -26.3%. Also, the compound was classed as inactive in the assay on HEK293.
Consider `O=C(N[C@H]1CN2CCC1CC2)c1ccc(Cl)cc1`, for which the result with CRL-7250, with HEK293, in the assay with HaCat and with KB-3-1 was inactive. Further, the max response in the assay with HEK293 is -12.5%.
`C#C[C@]1(O)C=C[C@@H]2[C@@H]3CCC4=CC(=O)CC[C@@H]4[C@H]3CC[C@@]21CC`: the results for the max response in the assay on CRL-7250 and with HEK293 were -4.4% and -3.75%, respectively. The call in the assay with HaCat was inactive.
Regarding `O=c1[nH]c2ccc(Cl)cc2c(N[C@@H]2CN3CCC2CC3)c1-c1nc2ccccc2[nH]1`, the Potency was 2.35 µM (active) and 6.51 µM (active) in the assay on CRL-7250; 0.059 µM (active) in the assay on HEK293; 16.6 µM (active) in the assay on HaCat; 3720 nM (active) in the assay with KB-3-1. The max response in the assay on HEK293 was -122%.
Consider `O=[N+]([O-])c1ncc[nH]1`, for which the max response with CRL-7250 was -4.09%; in the assay on HEK293 it was -7.79%; with HaCat, -7.46%.
For `C[C@H]([C@H](O)CCC(C)(C)O)[C@H]1CC[C@@]2(O)C3=CC(=O)[C@@H]4C[C@@H](O)[C@@H](O)C[C@]4(C)[C@@H]3CC[C@]12C`, the max response was -2.7% in the assay with CRL-7250 and -1.89% in the assay with KB-3-1. Also, the result in the assay on HEK293 and with HaCat was inactive.
For the compound `CCC(=O)O[C@@H]1C=C2CCC3C(CCC4(C)C3CC[C@@H]4OC(=O)CC)C2CC1` (stereo partly specified), the max response in the assay with CRL-7250 was -3.72%; in the assay on HEK293, 2.37%; in the assay on HaCat, -20.7%.
Consider `O=C(NCC1CCOCC1)c1cnc(Nc2ccc(Cl)cc2Cl)nc1C(F)(F)F`, for which the max response in the assay with CRL-7250 is 4.29% and -22.6%; with HEK293, -4.23%; in the assay on HaCat, -8.57% and -14.9%; with KB-3-1, -20.4%. Besides, in the assay with HEK293, the Potency is 8.2 µM (active). The compound was called inactive in the assay with KB-3-1.
On to `C=C[C@@H]1CN2CCC1C[C@H]2[C@H](O)c1ccnc2ccccc12` (stereo partly specified), for which the outcome with CRL-7250 was inactive.
For the compound `O=C(Oc1ccc([N+](=O)[O-])cc1)N1CCC(C(O)(c2ccc3c(c2)OCO3)c2ccc3c(c2)OCO3)CC1`, the Potency in the assay on CRL-7250 was 13.2 µM (active). The max response with HEK293 is -16.1%; in the assay on HaCat, -5.43%; in the assay on KB-3-1 it was 5.68% and 6.78%. In addition, the compound was called inactive with HaCat.
`O=C(Oc1ccc([N+](=O)[O-])cc1)N1CCN(Cc2cccc(Oc3ccccc3)c2)CC1`: the max response in the assay on CRL-7250 is -6.9% and 1.64%; with HEK293 it was 1.27%; in the assay on HaCat it was 0.717% and -5.04%; in the assay on KB-3-1 it was -6.21% and -13.5%.
Consider `O=[N+]([O-])c1c(Cl)c(Cl)cc(Cl)c1Cl`, for which the max response with CRL-7250 was -4.27%; in the assay with HEK293, 4.07%; with KB-3-1, -18.1%. In addition, the outcome in the assay on HaCat was inactive.
Regarding `CC(C)[C@]12O[C@H]1[C@@H]1O[C@]13[C@]1(O[C@H]1C[C@H]1C4=C(CC[C@@]13C)C(=O)OC4)[C@@H]2O`, the Potency in the assay with CRL-7250 is 0.082 µM (active); in the assay with HEK293, 0.0073 µM (active); in the assay with HaCat, 0.13 µM (active); in the assay with KB-3-1, 65.1 nM (active).
Regarding `CCOC(=O)c1c(C(C#N)=CN)c2ccc(Cl)c(Cl)c2n1C`, the max response with CRL-7250 was 3.66%; in the assay with HEK293 it was -12.5%; in the assay on KB-3-1, -3.02%. The result in the assay with HaCat was inactive.
For the compound `C[C@@H]1[C@H](O)[C@@H](C)C=CC=CCCC=CC=CC=CC=C[C@H](O[C@H]2O[C@@H](C)[C@H](O)[C@@H](N)[C@@H]2O)CC2O[C@](O)(C[C@@H](O)[C@H](O)CC[C@@H](O)C[C@@H](O)C[C@@H](O)CC(=O)O[C@H]1C)C[C@H](O)[C@H]2C(=O)O`, the max response in the assay on CRL-7250 is 4.08%; in the assay with HEK293, 2.42%. Also, the result in the assay with HaCat and with KB-3-1 was inactive.
